Where a name gives a salt, the structure may show the parent alone.
tested on: 786-O; experiment: Euclidean distance of Cell Painting phenotypic profile (signed KS, 77 features) to DMSO centroid (dimensionless distance); 5 or 10 uM (library dependent); higher = stronger phenotypic change vs DMSO (phenoactivity); settings: 48 h
Outline: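 Five cancer lines and a healthy fibroblast line received library compounds at 10 or 5 uM (library-dependent, 0.1% DMSO final) for 48 h. Stained cells were imaged confocally at 20X (9 fields/well). Harmony extracted 77 features, each scored as a signed Kolmogorov-Smirnov statistic against same-plate vehicle wells. Profiles were plate-position corrected, correlation-weighted and replicate-averaged at the top dose. Phenoactivity is the Euclidean distance from each profile to the median vehicle profile.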

| Structure (SMILES) | Euclidean distance |
| --- | --- |
| COCCCN1CCC(NC(=O)c2cc(Cl)c(N)c3c2OCC3)CC1 [Prucalopride Succinat] | 0.911 |
| OC[C@H]1O[C@@H](Oc2cc(O)cc(/C=C/c3ccc(O)cc3)c2)[C@H](O)[C@@H](O)[C@@H]1O [Polydatin] | 1.21 |
| C[N+](C)(C)NCCC(=O)[O-] [Mildronate] | 1.41 |
| CN[C@@H]1[C@H](O)[C@H](NC)[C@H]2O[C@@]3(O)C(=O)C[C@@H](C)O[C@H]3O[C@@H]2[C@H]1O [Spectinomycin HCl] | 0.726 |
| Cn1cnc2c(F)c(Nc3ccc(Br)cc3F)c(C(=O)NOCCO)cc21 | 2.04 |
| C/C(=N\NC(=S)N1CCC1)c1ccccn1 | 3.65 |
| CCCCOc1nc(N)c2c(n1)N(Cc1cccc(CN3CCCC3)c1)CC(=O)N2 | 1.32 |
| CN1CCc2cc3c(cc2C(=O)Cc2ccc4c(c2C1)OCO4)OCO3 [Protopine] | 0.844 |
| O=C(O)CCCc1cc2cc(Cl)ccc2n1S(=O)(=O)c1ccc2ncsc2c1 [Lanifibranor(IVA-337)] | 0.7 |
| Nc1ncccc1-c1nc2ccc(-c3ccccc3)nc2n1-c1ccc(C2(N)CCC2)cc1 [Miransertib (ARQ 092) HCl] | 4.75 |
| CCC[C@@H]1C[C@@H](C(=O)N[C@@H]([C@H]2O[C@H](SC)[C@H](O)[C@@H](O)[C@H]2O)[C@@H](C)O)N(C)C1 [Lincomycin HCl] | 1.49 |
| c1ccc(-c2nn3c(c2-c2ccnc4cc(OCCN5CCOCC5)ccc24)CCC3)nc1 | 1.44 |
| Cc1c(-c2ccnn2C)cc(C(=O)NCc2ccc(S(C)(=O)=O)cn2)c(=O)n1-c1cccc(C(F)(F)F)c1 [Alvelestat (AZD9668)] | 1.01 |
| CCCCC(=O)N(Cc1ccc(-c2ccccc2-c2nnn[nH]2)cc1)[C@H](C(=O)O)C(C)C [Valsartan] | 1.68 |
| CN1C(C(=O)Nc2ccccn2)=C(O)c2sc(Cl)cc2S1(=O)=O [Lornoxicam] | 0.853 |
| O=C(O)Cn1nnc(-c2cc(N3CCC(Oc4cc(F)ccc4Br)CC3)no2)n1 | 0.964 |
| CC[N+](C)(C)c1cccc(O)c1 [Edrophonium chloride] | 0.852 |
| N=C1CCCN1Cc1[nH]c(=O)[nH]c(=O)c1Cl.O=c1[nH]c(=O)n([C@H]2C[C@H](O)[C@@H](CO)O2)cc1C(F)(F)F | 3.51 |
| NC(CO)C(=O)NNCc1ccc(O)c(O)c1O (centres undefined) [Benserazide HCl] | 1.18 |
| O=C(/C=C/c1ccc(O)cc1)c1ccc(O)cc1O [Isoliquiritigenin] | 0.936 |

| Structure (SMILES) | Euclidean distance |
| --- | --- |
| O=C1C(O)=C([C@H]2CC[C@H](c3ccc(Cl)cc3)CC2)C(=O)c2ccccc21 [Atovaquone] | 1.3 |
| C=CCc1ccccc1OCC(O)CNC(C)C (centres undefined) [Alprenolol hydrochloride] | 0.84 |
| CCN1CCCC1CNC(=O)c1cc(S(=O)(=O)CC)c(N)cc1OC (centres undefined) [Amisulpride] | 1.04 |
| C#C[C@]1(O)CC[C@H]2[C@@H]3CCC4=CC(=O)CC[C@@H]4[C@H]3CC[C@@]21C [Norethindrone] | 1 |
| N#C/C(=C\c1ccc(O)c(O)c1)C(=O)NCc1ccccc1 [AG-490 (Tyrphostin B42)] | 1.55 |
| CN1CCc2c(c3ccccc3n2Cc2ccc(C(=O)NO)cc2)C1 [Tubastatin A HCl] | 0.602 |
| Oc1c(Cl)cc(Cl)c(Cl)c1Cc1c(O)c(Cl)cc(Cl)c1Cl [Hexachlorophene] | 2.16 |
| CN1CC2c3ccccc3Oc3ccc(Cl)cc3C2C1 (centres undefined) [Asenapine] | 1.1 |
| COc1cc2c(N3CCN(C(=O)Nc4ccc(OC(C)C)cc4)CC3)ncnc2cc1OCCCN1CCCCC1 [Tandutinib (MLN518)] | 0.691 |
| CCOC(=O)[C@H](CCc1ccccc1)N[C@@H](C)C(=O)N1[C@H](C(=O)O)C[C@@H]2CCC[C@@H]21 [Ramipril] | 1.25 |
| NC1(Cc2ccc(Cl)cc2)CCN(c2ncnc3[nH]ccc23)CC1 | 1.5 |
| O=C(O)c1ccc2c(c1)nc(Nc1cccc(Cl)c1)c1ccncc12 [CX-4945 (Silmitasertib)] | 1.47 |
| CC(C)CN(C[C@@H](O)[C@H](Cc1ccccc1)NC(=O)O[C@H]1CCOC1)S(=O)(=O)c1ccc(N)cc1 [Amprenavir] | 1.35 |
| CC(C)C[C@H](NC(=O)CNC(=O)[C@H](Cc1ccc(O)cc1)NC(=O)[C@H](CO)NC(=O)[C@H](Cc1c[nH]c2ccccc12)NC(=O)[C@H](Cc1cnc[nH]1)NC(=O)[C@@H]1CCC(=O)N1)C(=O)N[C@@H](CCCNC(=N)N)C(=O)N1CCC[C@H]1C(=O)NCC(N)=O [Gonadorelin Acetate] | 1.59 |
| CNCC[C@H](Oc1cccc2ccccc12)c1cccs1 [Duloxetine HCl] | 1.15 |
| CCOC(=O)c1ccc(OC(=O)CCCCCNC(=N)N)cc1 [Gabexate Mesylate] | 1.36 |
| O=C(O)c1cn(-c2ccc(F)cc2)c2cc(N3CCNCC3)c(F)cc2c1=O [Sarafloxacin HCl] | 1.11 |
| COc1ccccc1OCC(O)CO (centres undefined) [Guaifenesin] | 1.05 |
| COc1ccc(C2CNC(=O)C2)cc1OC1CCCC1 (centres undefined) [Rolipram] | 1.65 |

Reference: the supplement of paper PMC10127200
